Records with an inconclusive call do not appear. Active and inactive are the calls of the source. Unless noted, calls come from the whole dose curve; as a rule, active = well fitted curve in the direction sought with a large enough effect; inconclusive = small, poorly fitted or top-dose-only effect, or another doubt; inactive = no such curve, though single readings can be large; an effect the other way counts as inactive or inconclusive.
Legend:
[1] = qHTS assay to identify small molecule inhibitors of chordoma cells - UCH-1 (AID 1259355); note: nearly all actives have a fitted effect of over 55% in size
Summary of the method: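 Screening used approved and investigational drugs in 15-point titration against 800 seeded cells per well. A fixed combination of auranofin with camptothecin, doxorubicin, rubitecan and topotecan followed compound addition, and growth was scored by CellTiter-Glo after 48hr.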

[2] = qHTS assay to identify small molecule inhibitors of chordoma cells - UCH-2 (AID 1259356); note: series mostly up to about 46 µM
[3] = P-glycoprotein substrates identified in KB-8-5-11 adenocarcinoma cell line, qHTS therapeutic library screen (AID 1346987); note: nearly all actives have a fitted effect of over 65% in size; note: potency is the fitted concentration of half-maximal effect
Summary of the method: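 Compounds are pinned in dose-response onto KB-8-5-11 cells (500 cells/well, colchicine-free medium) and left 72 h at 37 degree C. CellTiter-Glo luminescence then yields AC50 values.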

[4] = biological target: Atrial natriuretic peptide receptor 1 (Homo sapiens) (UniProt P16066); experiment: Natriuretic polypeptide receptor (hNpr1) antagonism - Pilot screen (AID 1347049; calls by dose curve;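 note: agonist-evoked cGMP luminescence read 20 min after hNppA addition; series mostly up to about 58 µM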)
Atrial natriuretic peptide receptor 1 (Homo sapiens), sequence (P16066 whole entry, looked up): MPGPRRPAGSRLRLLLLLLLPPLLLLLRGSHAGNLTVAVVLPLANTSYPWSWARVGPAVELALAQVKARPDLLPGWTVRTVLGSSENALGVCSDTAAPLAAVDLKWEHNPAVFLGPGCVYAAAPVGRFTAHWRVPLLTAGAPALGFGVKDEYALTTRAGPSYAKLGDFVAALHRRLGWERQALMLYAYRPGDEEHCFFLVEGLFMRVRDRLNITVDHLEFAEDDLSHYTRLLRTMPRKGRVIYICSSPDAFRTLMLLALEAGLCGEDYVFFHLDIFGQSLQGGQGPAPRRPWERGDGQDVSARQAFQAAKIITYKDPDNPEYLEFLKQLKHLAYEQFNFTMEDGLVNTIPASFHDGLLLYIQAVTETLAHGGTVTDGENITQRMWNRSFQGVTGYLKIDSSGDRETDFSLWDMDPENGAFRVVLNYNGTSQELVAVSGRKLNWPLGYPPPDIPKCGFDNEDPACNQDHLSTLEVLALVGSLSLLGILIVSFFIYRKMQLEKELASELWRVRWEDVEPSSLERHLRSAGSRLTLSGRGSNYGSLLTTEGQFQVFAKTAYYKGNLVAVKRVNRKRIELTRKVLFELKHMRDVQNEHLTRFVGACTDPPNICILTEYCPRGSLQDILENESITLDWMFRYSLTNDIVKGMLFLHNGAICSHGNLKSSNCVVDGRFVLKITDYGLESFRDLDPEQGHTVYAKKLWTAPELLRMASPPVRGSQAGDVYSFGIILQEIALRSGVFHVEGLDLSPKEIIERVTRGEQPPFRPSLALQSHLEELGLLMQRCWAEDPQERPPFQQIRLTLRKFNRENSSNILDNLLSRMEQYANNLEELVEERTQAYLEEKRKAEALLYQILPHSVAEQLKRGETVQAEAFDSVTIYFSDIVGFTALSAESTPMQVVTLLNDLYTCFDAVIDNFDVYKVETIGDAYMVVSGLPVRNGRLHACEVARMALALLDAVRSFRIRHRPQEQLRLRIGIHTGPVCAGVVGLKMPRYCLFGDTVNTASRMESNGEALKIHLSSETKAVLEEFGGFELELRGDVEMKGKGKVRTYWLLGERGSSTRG
Summary of the method: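 cGMP-sensor HEK293/hNpr1 cells, 1500/well, plated overnight at 37C. 2% GloSensor reagent, 2 h RT. Compound (23 nL pin transfer) 30 min RT, baseline luminescence pre-read. 0.1 nM hNppA, 20 min RT, post-read.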

[5] = NS1 protein of Zika virus - qHTS assay to identify small molecule inhibitors in human HEK 293 cells (AID 1347053); note: nearly all actives have a fitted effect of over 55% in size; note: potency is the fitted concentration of half-maximal effect
Summary of the method: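 Read-out is a two-antibody TR-FRET for ZIKV NS1, normalized between uninfected cells and infected cells. Compound added 1 h before MR766 infection at MOI 0.5; human HEK 293 cells incubated 24 h, 37 C.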

[6] = biological target: Parathyroid hormone/parathyroid hormone-related peptide receptor (Homo sapiens) (UniProt Q03431); experiment: qHTS for PTHR1 Agonists: Optimization Screen against the NCGC LOPAC library (AID 1347079);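 note: GloSensor cAMP luminescence in HEK-293 GP2 cells expressing human PTHR1 with IBMX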
Parathyroid hormone/parathyroid hormone-related peptide receptor (Homo sapiens), sequence (Q03431 whole entry, looked up): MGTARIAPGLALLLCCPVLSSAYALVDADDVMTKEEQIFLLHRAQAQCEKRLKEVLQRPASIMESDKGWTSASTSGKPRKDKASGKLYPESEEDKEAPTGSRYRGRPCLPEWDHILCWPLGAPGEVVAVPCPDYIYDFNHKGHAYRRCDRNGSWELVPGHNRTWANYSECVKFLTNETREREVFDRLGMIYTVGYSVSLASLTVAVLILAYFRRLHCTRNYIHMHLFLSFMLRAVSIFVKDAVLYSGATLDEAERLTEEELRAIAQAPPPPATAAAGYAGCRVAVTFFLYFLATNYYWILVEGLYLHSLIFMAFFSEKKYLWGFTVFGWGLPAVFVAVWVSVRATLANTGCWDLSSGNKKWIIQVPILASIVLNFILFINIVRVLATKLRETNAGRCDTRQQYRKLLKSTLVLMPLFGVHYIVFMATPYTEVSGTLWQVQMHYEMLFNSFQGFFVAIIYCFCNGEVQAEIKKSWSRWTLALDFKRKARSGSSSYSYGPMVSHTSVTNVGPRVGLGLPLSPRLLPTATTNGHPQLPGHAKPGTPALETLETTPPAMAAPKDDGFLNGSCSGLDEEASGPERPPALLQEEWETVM
Summary of the method: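 HEK-293 GP2 cells, PTHR1 + GloSensor cAMP; 3000 cells/well, o/n. Luciferin + IBMX 0.5mM each (stock), 1 hr 37C. Cpd titration, 1 hr 37C. Lum after 15 min RT. Ctrl M-PTH(1-15) top 10uM.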

[7] = qHTS for Inhibitors of the Functional Ribonucleoprotein Complex (vRNP) of Lassa (LASV) Arenavirus: LASV Primary Screen - GLuc reporter signal (AID 1347082; calls by dose curve; tested in HEK293 reporter line; note: nearly all actives have a fitted effect of over 60% in size; note: potency is the fitted concentration of half-maximal effect)
[8] = qHTS Screen of the MIPE 4.0 Collection Against Ewings Sarcoma (TC32) (AID 1259256); note: nearly all actives have a fitted effect of over 45% in size; note: potency is the fitted concentration of half-maximal effect
Summary of the method: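 Log-phase cells in RPMI with 5% FBS attached for 4 h, then received compounds as a titration for 48 h at 37C, 5% CO2. Viability was read by CellTiter-Glo luminescence and normalized to DMSO and no-cell wells.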

[9] = Natriuretic polypeptide receptor (hNpr1) antagonism - Pilot counterscreen GloSensor control cell line (AID 1347045; calls by dose curve; note: series mostly up to about 38 µM)
Summary of the method: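 Control counterscreen: luciferase cGMP-biosensor HEK293 cells (no Npr1) received compound for 30 min at room temperature after GloSensor substrate loading. Luminescence was measured before and 20 min after soluble guanylyl cyclase activation by 50 uM nitroprusside.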

[10] = biological target: Atrial natriuretic peptide receptor 2 (Homo sapiens) (UniProt P20594); experiment: Natriuretic polypeptide receptor (hNpr2) antagonism - Pilot subtype selectivity assay (AID 1347050; calls by dose curve)
Atrial natriuretic peptide receptor 2 (Homo sapiens), sequence (P20594 whole entry, looked up): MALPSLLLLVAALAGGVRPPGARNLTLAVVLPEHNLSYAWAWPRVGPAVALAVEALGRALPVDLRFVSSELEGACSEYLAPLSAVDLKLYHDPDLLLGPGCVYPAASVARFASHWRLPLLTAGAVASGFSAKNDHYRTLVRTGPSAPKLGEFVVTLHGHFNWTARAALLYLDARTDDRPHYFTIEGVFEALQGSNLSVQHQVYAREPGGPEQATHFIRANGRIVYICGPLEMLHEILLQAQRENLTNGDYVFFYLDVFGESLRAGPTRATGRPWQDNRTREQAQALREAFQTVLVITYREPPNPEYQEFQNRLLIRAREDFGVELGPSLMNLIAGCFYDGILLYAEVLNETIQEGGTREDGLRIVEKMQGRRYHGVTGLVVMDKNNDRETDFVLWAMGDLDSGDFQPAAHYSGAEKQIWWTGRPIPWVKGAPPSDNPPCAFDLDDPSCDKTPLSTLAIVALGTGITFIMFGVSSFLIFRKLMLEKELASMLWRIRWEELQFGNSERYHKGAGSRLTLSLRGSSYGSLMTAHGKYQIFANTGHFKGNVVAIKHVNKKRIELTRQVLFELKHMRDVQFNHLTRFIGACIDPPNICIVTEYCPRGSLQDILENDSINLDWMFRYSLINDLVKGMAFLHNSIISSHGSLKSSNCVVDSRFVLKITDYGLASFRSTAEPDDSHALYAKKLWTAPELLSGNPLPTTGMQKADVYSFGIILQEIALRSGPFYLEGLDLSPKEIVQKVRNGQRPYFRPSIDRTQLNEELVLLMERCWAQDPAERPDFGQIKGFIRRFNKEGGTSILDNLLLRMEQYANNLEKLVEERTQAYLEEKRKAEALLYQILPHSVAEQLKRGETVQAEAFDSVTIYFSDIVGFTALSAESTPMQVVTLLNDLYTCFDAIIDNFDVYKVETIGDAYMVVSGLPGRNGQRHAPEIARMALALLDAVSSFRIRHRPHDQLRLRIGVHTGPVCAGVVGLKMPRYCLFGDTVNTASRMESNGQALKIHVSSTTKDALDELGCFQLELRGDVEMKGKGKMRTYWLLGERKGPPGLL
Summary of the method: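 Luminescence from a genetically encoded cGMP luciferase biosensor in hNpr2-expressing HEK293 cells is read before and 20 min after adding 1 nM hNppC. Test compounds, in interplate 1:5 titrations, are added 30-50 min ahead of the agonist.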

[11] = biological target: T1, Tyrosine-protein phosphatase non-receptor type substrate 1 (Homo sapiens) + Leukocyte surface antigen CD47 (Homo sapiens) (UniProt P78324+Q08722); experiment: CD47-SIRPalpha protein protein interaction - LANCE assay qHTS validation (AID 1347057; active = well fitted curve in the direction sought with a large enough effect in the signal ratio, with a control signal flat, not every such curve was filed as active; the % refers to the signal ratio; note: series mostly up to about 38 µM)
T1 sequence (P78324 whole entry, looked up, the tested form may be a part): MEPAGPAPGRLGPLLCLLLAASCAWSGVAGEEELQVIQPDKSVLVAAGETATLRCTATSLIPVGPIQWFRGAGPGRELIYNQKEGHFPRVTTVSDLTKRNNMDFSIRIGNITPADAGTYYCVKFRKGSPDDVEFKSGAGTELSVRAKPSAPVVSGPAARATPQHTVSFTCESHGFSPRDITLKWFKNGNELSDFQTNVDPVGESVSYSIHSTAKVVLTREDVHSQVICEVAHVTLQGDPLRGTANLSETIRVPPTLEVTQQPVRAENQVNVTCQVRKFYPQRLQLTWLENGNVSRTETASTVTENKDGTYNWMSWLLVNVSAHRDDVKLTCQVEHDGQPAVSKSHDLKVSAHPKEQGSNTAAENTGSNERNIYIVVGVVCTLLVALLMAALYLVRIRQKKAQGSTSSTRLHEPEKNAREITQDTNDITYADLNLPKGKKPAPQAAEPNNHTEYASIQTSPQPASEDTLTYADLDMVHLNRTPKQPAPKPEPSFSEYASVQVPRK
T1 sequence (Q08722 whole entry, looked up, the tested form may be a part): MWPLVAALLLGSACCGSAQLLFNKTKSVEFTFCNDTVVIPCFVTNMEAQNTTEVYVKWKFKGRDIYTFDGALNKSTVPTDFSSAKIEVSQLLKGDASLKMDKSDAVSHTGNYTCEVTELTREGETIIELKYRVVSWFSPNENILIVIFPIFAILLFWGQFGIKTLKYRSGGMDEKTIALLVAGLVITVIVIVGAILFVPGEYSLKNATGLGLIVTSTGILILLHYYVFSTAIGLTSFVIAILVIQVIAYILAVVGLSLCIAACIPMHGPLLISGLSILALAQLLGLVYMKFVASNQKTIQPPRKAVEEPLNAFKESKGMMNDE
Summary of the method: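 Inhibition of soluble CD47/SIRPalpha ectodomain association by titrated compounds, measured as 665/615 nm time-resolved FRET ratio after sequential 30 min room-temperature incubations.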

[12] = biological target: T1, Tyrosine-protein phosphatase non-receptor type substrate 1 (Homo sapiens) + Leukocyte surface antigen CD47 (Homo sapiens); experiment: CD47-SIRPalpha protein protein interaction - Alpha assay qHTS validation (AID 1347059);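 note: bead proximity luminescence from CD47 binding SIRPalpha after compound preincubation with SIRPalpha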; note: potency is the fitted concentration of half-maximal effect
Summary of the method: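 SIRPalpha-biotin 25 nM + cpd, 30 min RT, dark; add CD47-His 12.5 nM, 30 min; add Ni-NTA/SAV beads 10 ug/mL, 30 min; AlphaScreen. Buffer PBS pH 7.4 + 0.05% IGEPAL CA-630. Non-biotinylated SIRPalpha as control inhibitor.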

[13] = biological target: T1, Tyrosine-protein phosphatase non-receptor type substrate 1 (Homo sapiens) + Leukocyte surface antigen CD47 (Homo sapiens); experiment: CD47-SIRPalpha protein protein interaction - HTRF assay qHTS validation (AID 1347058; active = well fitted curve in the direction sought with a large enough effect in the signal ratio, not every such curve was filed as active; the % refers to the signal ratio; note: series mostly up to about 38 µM)
Summary of the method: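 Soluble extracellular domains (6His-CD47, Avi-tag-biotinylated SIRPalpha) in PBS pH 7.4 with 0.05% IGEPAL CA-630. Compounds were preincubated 30 min at RT with CD47 and anti-His-Eu, then SIRPalpha and SAV-XL665 were added. TR-FRET 665/615 ratio.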

[14] = P-glycoprotein substrates identified in KB-3-1 adenocarcinoma cell line, qHTS therapeutic library screen (AID 1346986); note: nearly all actives have a fitted effect of over 60% in size
Summary of the method: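 In 1536-well format, 500 cells/well received pinned compound titrations and were incubated 72 h, 5% CO2. Viability was read by CellTiter-Glo; cytotoxic if AC50 < 10 uM and efficacy >50%.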

Measured: Potency

c1ccc(C2(c3ccccc3)CC2C2=NCCN2)cc1 (stereo not given)
inactive: [1] | [2] | [3] | [4] | [5] | [6] | [7]

COc1cc([C@@H]2c3cc4c(cc3[C@@H](O)C3COC(=O)C32)OCO4)cc(OC)c1O (stereo not given in full)
inactive: [8] | [7]
active: [3] 118 nM

CCCCc1ccc(C(=O)O)nc1
active: [12] 16500 nM
not listed: [3] | [5] | [8] | [13] | [14]
inactive: all other assays above

C[C@]12CCC(=O)C(O)=C1CC[C@@H]1[C@H]3CCC(=O)[C@@]3(C)CC[C@@H]12
inactive: [1] | [2] | [3] | [5] | [7]

O=c1[nH]c2ccc(Cl)cc2c(N[C@@H]2CN3CCC2CC3)c1-c1nc2ccccc2[nH]1
active: [8] 83.3 nM | [3] 1660 nM | [7] 1220 nM

CCCN1CCC[C@H](c2cccc(O)c2)C1
not listed: [8] | [13] | [14]
inactive: all other assays above

COC1=CC(C)=C[C@@H](C)[C@@H](O)[C@@H](C)CC(C)=CC=C[C@H](OC)[C@H]([C@@H](C)[C@@H](O)[C@H](C)[C@@]2(O)C[C@@H](O)[C@H](C)[C@@H](C(C)C)O2)OC1=O
active: [8] 3.3 nM | [3] 14.8 nM | [7] 109 nM

CN[C@@H](C)[C@H](O)c1ccccc1
inactive: [1] | [2] | [3] | [5] | [7]

CCNC(=O)C[C@@H]1N=C(c2ccc(Cl)cc2)c2cc(OC)ccc2-n2c(C)nnc21
active: [8] 3720 nM
inactive: [5]

C[C@]12N[C@H](Cc3ccccc31)c1ccccc12
not listed: [3] | [8] | [12] | [14]
inactive: all other assays above

C1CCC(NC2CCCCC2)CC1
inactive: [2] | [3] | [5] | [7]

CC[N+]1(CCOC(=O)C(O)(c2ccccc2)c2ccccc2)CCCCC1
inactive: [1] | [2] | [3] | [5] | [7]

COC(C)(C)CCCC(C)C/C=C/C(C)=C/C(=O)OC(C)C (stereo not given)
inactive: [1] | [2] | [5] | [7]

CN1C2CCC1CC(OC(=O)c1cc(Cl)cc(Cl)c1)C2 (stereo not given)
not listed: [2] | [3] | [8] | [13] | [14]
inactive: all other assays above

C[C@](O)(COc1ccc(C#N)cc1)C(=O)Nc1ccc(C#N)c(C(F)(F)F)c1
inactive: [8] | [3] | [7]

CCOP(=O)(OCC)C(C)NC(=O)N(CCCl)N=O (stereo not given)
inactive: [8] | [3] | [7]

O=[N+]([O-])c1ccc([As](=O)(O)O)cc1
inactive: [1] | [2] | [3] | [5] | [7]

CCCCCCCCCCCCCCCC[N+](C)(C)C
inactive: [2]

COc1cccc2c1[C@]13CCN(CC4CC4)[C@H](C2)[C@]1(OC)CCC(=O)C3
inactive: [8] | [3] | [7]

CO[C@H]1CCC(O[C@H]2C[C@H]([C@]3(C)CC[C@]4(C[C@H](O)[C@@H](C)[C@@H]([C@@H](C)C=C(C)C(=O)[C@H](C)C[C@H](C)C(=O)O)O4)O3)O[C@]3(O[C@@H]([C@H]4O[C@@](O)(CO)[C@H](C)C[C@H]4C)C[C@H]3C)[C@H]2C)O[C@H]1C (stereo not given in full)
active: [8] 418 nM | [5] 743 nM
inactive: [7]

O=C(O)C(Cl)Cl
inactive: [1] | [2] | [14] | [3] | [7]

COC[C@H]1OC(=O)c2coc3c2[C@@]1(C)C1=C(C3=O)[C@@H]2CC[C@H](O)[C@@]2(C)C[C@@H]1OC(C)=O
active: [8] 2090 nM
inactive: [7]

CC(Cc1ccc(O)cc1)NCC(O)c1cc(O)cc(O)c1 (stereo not given)
not listed: [5] | [8] | [13] | [14]
inactive: all other assays above

O=C(O)COc1ccccc1
inactive: [1] | [2] | [3] | [5] | [7]

Source: PubChem BioAssay (NCATS)
